The source of these data is PubChem BioAssay (NCATS).

Unmarked numbers belong to inactive results. Inconclusive results are not listed. The source made the active and inactive calls. Calls follow the shape of the dose curve; as a rule, active = well fitted curve in the direction sought with a large enough effect; inconclusive = small, poorly fitted or top-dose-only effect, or another doubt; inactive = no such curve, though single readings can be large; an effect the other way counts as inactive or inconclusive. *1 amine or outer side, *2 acyl side, *3 side chain or, on linkers, in order; H or OH if unused. Where a SMILES comes first, the peptide text is derived from it. [ ]: non-standard residue; d: D form. X7 = O=C([C@@H](CC(O)CCl)O[*:1])[*:2]; aIle = CC[C@@H](C)[C@H](N)C(=O)O; NMeV = CN[C@H](C(=O)O)C(C)C; NMeA = CN[C@@H](C)C(=O)O; βAla = NCCC(=O)O

Experiment [1] in a line: P-glycoprotein substrates identified in KB-8-5-11 adenocarcinoma cell line, qHTS therapeutic library screen (AID 1346987). Also: nearly all actives have a fitted effect of over 65% in size. An outline of the steps:
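KB-8-5-11: colchicine-selected sub-line of KB-3-1 over-expressing P-gp; assay medium lacked colchicine. 72 h drug exposure at 37 degree C, CellTiter-Glo.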

Experiment [2] in a line: Primary qHTS for inhibitors of nuclear receptor binding SET domain protein 2 (NSD2) in an isogenic RCH-ACV NSD2 p.E1099K mutant (9B) (AID 1645876). Also: nearly all actives have a fitted effect of over 70% in size. Also: potency is read from the fitted curve at half-maximal effect. In general terms: qHTS replaces the single test concentration by a dilution series.
For experiment [3], the target named is Phospholipid hydroperoxide glutathione peroxidase GPX4 (Homo sapiens) (UniProt P36969). Nature of the experiment: Primary qHTS Assay for Inhibitors of Recombinant Selenoprotein Glutathione Peroxidase 4 (GPX4) (AID 1845192). Also: % is scaled to controls: 0 for no effect and ±100 for the full control effect; nearly all actives have a fitted effect of over 65% in size. A digest of the protocol: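 GR-coupled assay: recombinant GPX4 preincubated 30 min with compound at room temperature; final 200 nM GPX4, 1 mM GSH, 0.5 mM cumene hydroperoxide, 0.5 mM NADPH, 100 nM GR, 0.01% BSA, pH 7.5 Tris. NADPH fluorescence (340/450 nm) read at 0 and 15 min.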

In experiment [4] the target is Luciferin 4-monooxygenase (Photinus pyralis) (UniProt P08659). The experiment can be described thus: Primary firefly luciferase (FLuc) qHTS assay for identification of artifact compounds. (AID 1845220). Also: nearly all actives have a fitted effect of over 60% in size. The conditions noted are these: outcome: dose series up to 54.1 µM unless noted. A digest of the protocol:
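D-luciferin and ATP (10 uM each, final) in Tris acetate buffer pH 7.6 were incubated with compounds for 15 min at room temperature. The reaction was started with 10 nM Photinus pyralis luciferase and luminescence read after 5 min. Percent inhibition was fitted to a 4-parameter Hill equation.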

The test system of experiment [5] is Nanoluciferase (engineered Oplophorus gracilirostris luciferase). The experiment can be described thus: Primary Nanoluciferase (NLuc) qHTS assay for identification of artifact compounds. (AID 1845222).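 Also: 0% = DMSO and -100% = no enzyme.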 A digest of the protocol: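 Diluted conditioned medium from NLuc-expressing S16 cells treated with compounds for 15 min at room temperature, then Nano-Glo substrate added; luminescence read after 5 min. Percent inhibition versus no-enzyme and DMSO controls fitted to 4-parameter Hill equation.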

Experiment [6] concerns CRL-7250. Nature of the experiment: Cytotoxic Profiling of Annotated Libraries Using Quantitative High-Throughput Screening (AID 1296008). Also: nearly all actives have a fitted effect of over 60% in size. Also: potency is read from the fitted curve at half-maximal effect. As to max response: % is scaled to controls: 0 for no effect and ±100 for the full control effect. The conditions noted are these: Five cell lines viability, CellTiter-Glo ATP luminescence, 48-72 h; max response: hits give low values. A digest of the protocol: (§1)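 Cells exposed to compounds for 48 or 72 hr at 37 degrees Celsius. Viability read as ATP-coupled luminescence with CellTiter-Glo after 10 min at room temperature.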

The subject of experiment [7] is HEK293. Described as above. To be noted: Five cell lines viability, CellTiter-Glo ATP luminescence, 48-72 h; max response: hits give low values. A digest of the protocol: as §1
Background: ATP-based viability assays read luminescence as a measure of living cells.

In experiment [8] the test system is NIH3T3. The experiment is described as above. To be noted: Five cell lines viability, CellTiter-Glo ATP luminescence, 48-72 h; max response: hits give low values. An outline of the steps: as §1
The test system of experiment [9] is C33A. Nature of the experiment: Primary qHTS to identify gynecologic anti-cancer compounds using libraries of approved drugs and bioactive compounds (AID 1345084). Also: nearly all actives have a fitted effect of over 55% in size. Also: potency is read from the fitted curve at half-maximal effect. The conditions noted are these: Gynecologic cancer cell panel viability, ATPlite luminescence, 48 h; series mostly up to 57.5 µM. A digest of the protocol:
(§2)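 Five-point cytotoxicity, 48 h drug exposure at 37 C, 5% CO2, on cells seeded 16 h beforehand. ATP content read by ATPlite luminescence.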

Experiment [10] concerns CAOV3. The description is as above. To be noted: Gynecologic cancer cell panel viability, ATPlite luminescence, 48 h; series mostly up to 57.5 µM. A digest of the protocol:
as §2

Experiment [11] has as its system CASKI. Described as above. To be noted: Gynecologic cancer cell panel viability, ATPlite luminescence, 48 h; series mostly up to 57.5 µM. An outline of the steps: as §2
For experiment [12], the system named is Es-2. Described as above. To be noted: Gynecologic cancer cell panel viability, ATPlite luminescence, 48 h; series mostly up to 57.5 µM. An outline of the steps:
as §2

Experiment [13] deals with Hek293T. Described as above. The conditions noted are these: Gynecologic cancer cell panel viability, ATPlite luminescence, 48 h, control line for the selectivity index; series mostly up to 57.5 µM. A digest of the protocol:
as §2

The test system of experiment [14] is JEG-3. The experiment is described as above. To be noted: Gynecologic cancer cell panel viability, ATPlite luminescence, 48 h; series mostly up to 57.5 µM. An outline of the steps:
as §2

The test system of experiment [15] is OV90. Described as above. The conditions noted are these: Gynecologic cancer cell panel viability, ATPlite luminescence, 48 h; series mostly up to 57.5 µM. A digest of the protocol: as §2
The subject of experiment [16] is PA-1. The description is as above. To be noted: Gynecologic cancer cell panel viability, ATPlite luminescence, 48 h; series mostly up to 57.5 µM. An outline of the steps: as §2
Experiment [17] concerns Tov-21-G. The experiment is described as above. To be noted: Gynecologic cancer cell panel viability, ATPlite luminescence, 48 h; series mostly up to 57.5 µM. A digest of the protocol:
as §2

In experiment [18] the test system is Tov112D. The experiment is described as above. The conditions noted are these: Gynecologic cancer cell panel viability, ATPlite luminescence, 48 h; series mostly up to 57.5 µM. A digest of the protocol:
as §2

The target in experiment [19] is Calcium and integrin-binding protein 1 (Homo sapiens) (UniProt Q99828). Nature of the experiment: Primary qHTS for Identification of Calcium Integrin Binding Protein 1 (CIB1) Competitor (AID 1508620).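 Also: GST tagged CIB1 binding a fluorescein labelled alphaIIb integrin peptide tracer; top concentration of the series differs between compounds; % is scaled to controls: 0 for no effect and ±100 for the full control effect.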 A digest of the protocol:
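Fluorescence polarization competition: GST-tagged CIB1 (1 uM final) preincubated with compound 15 min at room temperature, then FITC-labelled alphaIIb peptide (100 nM final) added. After 15 min at room temperature, polarization read at Ex 480/Em 540.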

Experiment [20] concerns HaCat. The experiment can be described thus: Cytotoxic Profiling of Annotated Libraries Using Quantitative High-Throughput Screening (AID 1296008). Also: nearly all actives have a fitted effect of over 60% in size. Also: potency is read from the fitted curve at half-maximal effect. As to max response: % is scaled to controls: 0 for no effect and ±100 for the full control effect. The conditions noted are these: Five cell lines viability, CellTiter-Glo ATP luminescence, 48-72 h; max response: hits give low values. A digest of the protocol: as §1

Sequence of Calcium and integrin-binding protein 1 (Homo sapiens) (Q99828 whole entry, looked up): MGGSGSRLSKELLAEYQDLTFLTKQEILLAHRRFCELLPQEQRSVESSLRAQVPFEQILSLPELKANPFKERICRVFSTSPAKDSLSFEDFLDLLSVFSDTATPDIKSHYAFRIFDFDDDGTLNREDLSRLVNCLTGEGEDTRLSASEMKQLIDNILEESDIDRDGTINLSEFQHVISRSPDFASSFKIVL
Sequence of Phospholipid hydroperoxide glutathione peroxidase GPX4 (Homo sapiens) (P36969 whole entry, looked up): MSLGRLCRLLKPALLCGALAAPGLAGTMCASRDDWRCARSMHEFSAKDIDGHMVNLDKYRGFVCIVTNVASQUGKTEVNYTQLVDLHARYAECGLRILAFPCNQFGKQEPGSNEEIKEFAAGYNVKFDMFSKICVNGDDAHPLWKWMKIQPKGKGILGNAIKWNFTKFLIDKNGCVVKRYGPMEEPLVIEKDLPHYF

With `CCC1C2CC3C4N(C)c5ccccc5C45CC(C2C5O)N3C1O` (configuration not stated), the Potency result in experiment [1], in experiment [2], in experiment [3], in experiment [5], in experiment [9] and in experiment [10] was “inactive” in each case. The Potency entry in [11], in [12], in experiment [13], in experiment [14], in [15] and in experiment [16] was “inactive” each time. Further, the Potency entry in experiment [17] and in [18] was “inactive” each time. Also, the compound was classed as inactive in experiment [4] and in [7]. Further, the max response is -9.12% in experiment [6] and 2.24% in [8].

Take `CN1CCc2cc3c(cc2C1C1OC(=O)c2c1ccc1c2OCO1)OCO3` (configuration not stated): the Potency result in experiment [1], in experiment [19], in experiment [2], in experiment [3], in [9] and in experiment [10] was “inactive” throughout. For the same compound, the Potency result in experiment [11], in experiment [12], in [13], in [14], in experiment [15] and in experiment [16] was “inactive” in each case. Also, the Potency entry in experiment [17] and in [18] was “inactive” each time. Further, the call in experiment [4] was inactive. The max response in [6] is -4.88%; in [7] it was 1.39%; in experiment [20] it was -1.45%; in experiment [8] it was 0.735%.

Regarding `C[C@@H]1[C@H](O)[C@@H](C)/C=C/C=C/CC/C=C/C=C/C=C/C=C/[C@H](O[C@H]2O[C@@H](C)[C@H](O)[C@@H](N)[C@H]2O)C[C@@H]2O[C@](O)(C[C@@H](O)[C@H](O)CC[C@@H](O)C[C@@H](O)C[C@@H](O)CC(=O)O[C@H]1C)C[C@H](O)[C@H]2C(=O)O`, the Potency entry in experiment [1], in experiment [2], in experiment [3], in experiment [9], in [10] and in [11] was “inactive” in each case. The Potency entry in [12], in experiment [13], in [14], in [15], in experiment [16] and in experiment [17] was “inactive” throughout. Besides, the Potency result in experiment [18] is “inactive”. Further, the compound was called inactive in experiment [4] and in [20]. The max response in experiment [6] is -12.4%; in [7] it was 0.0089%.

Regarding `CC[C@@H](C)[C@@H]1NC(=O)[C@@H]2CCCN2C(=O)[C@@H](CC(O)CCl)OC(=O)CCNC(=O)[C@H](C)N(C)C(=O)[C@H](C(C)C)N(C)C1=O` (some centres not stated) (cyclo([NMeA][βAla][X7]P[aIle][NMeV])), the Potency result in experiment [1], in [19], in [11], in experiment [14] and in [17] was “inactive” each time. Besides, the Potency was 608 nM (active) in experiment [2]; 968 nM (active) in experiment [6]; 685 nM (active) in [7]; 2430 nM (active) in experiment [8]; 4470 nM (active) in experiment [9]; 3160 nM (active) in experiment [10]. The Potency in experiment [12] is 4470 nM (active); in [15], 447 nM (active); in [16], 1000 nM (active); in [18], 3550 nM (active). Further, the outcome in [4] is “inactive [at 25.7 µM]”. The max response in [20] was -21.3%.

As to `COC1CC(O[C@H]2CC[C@@]3(C)C(CCC4C3CC[C@]3(C)[C@@H](C5=CC(=O)OC5)CC[C@]43O)C2)OC(C)C1O` (some centres not stated), the Potency entry in [19], in [3] and in experiment [5] was “inactive” throughout. Further, the Potency in experiment [2] was 14.2 nM (active); in experiment [6] it was 31.7 nM (active); in experiment [7] it was 79.6 nM (active); in experiment [20], 178 nM (active); in [9], 100 nM (active); in experiment [10], 178 nM (active). Moreover, the Potency was 141 nM (active) in experiment [11]; 158 nM (active) in [12]; 141 nM (active) in experiment [13]; 398 nM (active) in experiment [15]; 89.1 nM (active) in experiment [17]. In addition, the compound was classed as inactive in experiment [4]. For the same compound, the max response in experiment [8] is -0.0473%.
